ATXN2 expr inh = reduces ATXN2 reporter expression in HEK-293 cells. HEK-293 ATXN2-luciferase reporter, luminescence, 24 h. Potency, µM (highest dose often 57 µM), most hits filed as inhibitors. 360,000 compounds, 0.72% hits; also: nearly all actives have a fitted effect of over 55% in size
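ATXN2-luciferase reporter cells (luciferase flanked by upstream and downstream ATXN2 gene portions) were treated 24 h at 37 °C with compounds at up to 57 uM. SteadyGlo luminescence gave expression; GF-AFC fluorescence gave viability.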
Six1-Eya2 inh = Six1/Eya2 interaction inhibition | Q15475+O00167 | 360,000 compounds, 0.56% hits | AlphaScreen GST-Six1/His-Eya2 binding, biochemical; stronger effect = lower value | activity change, % (no concentration beside the values); in the data active = activity change below about -65%; inconclusive = mostly about -30% to -63%
Target sequence (O00167 whole entry, looked up): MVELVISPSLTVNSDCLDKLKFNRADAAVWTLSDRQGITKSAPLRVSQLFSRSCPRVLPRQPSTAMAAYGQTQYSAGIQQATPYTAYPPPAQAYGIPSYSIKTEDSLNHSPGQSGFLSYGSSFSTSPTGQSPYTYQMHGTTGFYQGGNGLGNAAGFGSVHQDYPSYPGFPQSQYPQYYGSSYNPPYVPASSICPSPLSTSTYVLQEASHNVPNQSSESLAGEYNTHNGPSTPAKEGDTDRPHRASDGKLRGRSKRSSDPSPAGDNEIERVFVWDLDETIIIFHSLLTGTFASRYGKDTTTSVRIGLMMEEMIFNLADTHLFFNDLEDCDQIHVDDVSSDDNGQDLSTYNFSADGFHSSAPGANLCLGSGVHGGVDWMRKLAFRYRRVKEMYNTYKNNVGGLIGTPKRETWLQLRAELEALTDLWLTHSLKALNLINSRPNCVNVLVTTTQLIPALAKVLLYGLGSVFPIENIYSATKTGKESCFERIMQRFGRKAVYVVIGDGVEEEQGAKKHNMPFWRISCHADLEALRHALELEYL
Target sequence (Q15475 whole entry, looked up): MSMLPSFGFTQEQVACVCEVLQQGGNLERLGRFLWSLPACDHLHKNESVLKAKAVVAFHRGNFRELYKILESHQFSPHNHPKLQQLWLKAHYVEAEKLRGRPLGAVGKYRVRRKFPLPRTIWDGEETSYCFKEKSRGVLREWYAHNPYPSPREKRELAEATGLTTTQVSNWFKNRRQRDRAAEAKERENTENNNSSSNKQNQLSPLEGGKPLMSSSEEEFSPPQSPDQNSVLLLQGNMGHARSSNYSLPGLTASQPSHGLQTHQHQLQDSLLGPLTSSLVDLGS
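Homogeneous AlphaScreen proximity assay pairing GST-Six1 with His-tagged Eya2 (added as 5X mix: 250 nM and 500 nM) in 50 mM Tris pH 8.0, 300 mM NaCl, 1 mM TCEP. Glutathione donor and nickel acceptor beads; 1 h, 37 °C, dark.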
TGFb SMAD3 inh = blocks TGF-b signaling. HepG2 CAGA-GFP TGF-b/SMAD3 reporter, GFP fluorescence, 18 h; TGF-beta stimulated, 500 pg/mL final. Potency, µM (doses to about 46.1 µM), usual class: inhibitors. 410,000 compounds, 1.2% hits; also: nearly all actives have a fitted effect of over 65% in size
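Inhibition of TGF-beta-driven CAGA-GFP reporter expression in HEPG2 cells is measured by cellular GFP fluorescence after 18 h stimulation with 500 pg/mL recombinant TGF-beta in 1% FBS medium at 37 degrees C.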
HepG2 tox-1 = kills HepG2 cells in TGF-b inhibitor counter-screen | HepG2 CAGA-GFP viability, ATP luminescence, 18 h | Potency, µM (doses to about 46.1 µM), hits mostly cytotoxic | 410,000 compounds, 0.76% hits
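CellTiter-Glo luminescence gave cytotoxicity after 18 hours at 37 degrees C. The cells were HepG2 CAGA-GFP in 1% FBS DMEM, stimulated with 500 pg/mL TGF-beta after compound addition. %Activity was normalised to no-cell wells (complete cell-killing) and DMSO (no toxicity), and curves were fitted and classified.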
ATXN viability = viability counter-screen for ATXN expression inhibitors. Potency, µM (series often up to 56.7 µM), usual class: cytotoxic. 400,000 compounds, 0.49% hits. AID 651635. S2 cells (HEK-293 line with an ATXN2-luciferase reporter) viability, CellTiter-Fluor protease fluorescence, 24 h; also: nearly all actives have a fitted effect of over 40% in size
CtBP-E1A inh = inhibitors of CtBP/E1A interaction; AlphaScreen GST-E1A/His-CtBP binding, 1536-well; stronger effect = lower value; activity change, % (test concentration not listed); 340,000 compounds, 0.49% hits; in the data active = activity change below about -65%; inconclusive = mostly about -30% to -63%
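Homogeneous bead-based format: GST-tagged E1A captured on glutathione donor beads, His-tagged CtBP on nickel acceptor beads; compounds precede bead addition by 2 h at 37 °C.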
TGFb CAGA inh = confirmation of TGF-b signaling inhibitors in HepG2 reporter cells | Potency, µM (highest dose often 46.1 µM), actives largely listed as inhibitors | 1,600 compounds, 63% hits | shares compounds with TGFb SMAD3 inh | HepG2 CAGA-GFP TGF-b reporter, GFP fluorescence, 18 h; cells stimulated with TGF-beta, 500 pg/mL; also: nearly all actives have a fitted effect of over 65% in size
HepG2 tox-2 = HepG2 cytotoxicity, TGF-b inhibitor counterscreen; shares compounds with TGFb SMAD3 inh; HepG2 CAGA-GFP viability, ATP luminescence, 18 h; cells stimulated with TGF-beta, 500 pg/mL; Potency, µM (top dose mostly 46.1 µM), most hits filed as inhibitors; 1,600 compounds, 27% hits; AID 720535; also: nearly all actives have a fitted effect of over 70% in size
CCL64 TGFb inh = TGF-b inhibition, CCL64 orthogonal assay; shares compounds with TGFb SMAD3 inh; CCL64 CAGA-GFP reporter, TGF-b stimulated, GFP fluorescence, 18 h; Potency, µM (doses to about 46.1 µM), hits mostly inhibitors; 1,600 compounds, 41% hits; AID 720536; also: nearly all actives have a fitted effect of over 65% in size
TGFb COP inh = blocks TGF-b signaling in HepG2 COP reporter. Potency, µM (highest dose often 46.1 µM), usual class: inhibitors. HepG2 COP-GFP TGF-b reporter, GFP fluorescence, 18 h; cells stimulated by added recombinant TGF-beta. AID 720537. shares compounds with TGFb SMAD3 inh. 1,600 compounds, 3% hits; also: nearly all actives have a fitted effect of over 70% in size
Of the large screens only hits and unclear results are named; the others gave an inactive call (follow-up assays come after a bar, where shown). Most compounds without a hit are left out; they make up all but 2.8% or so of the library. Unless noted, calls follow the shape of the dose curve; as a rule, active = well fitted curve in the direction sought with a large enough effect; inconclusive = small, poorly fitted or top-dose-only effect, or another doubt; inactive = no such curve, though single readings can be large; an effect the other way counts as inactive or inconclusive.

O=C(/C=N/NC(=O)c1ccccc1Br)c1ccccc1	none
N#CCCN(Cc1ccccc1)C(C(=O)NC1CCCCC1)C1CC1 (stereo not drawn)	none
COc1cc(OC)c2c(-c3cccc(-c4ccc(NC(C)=O)cc4)c3)cc(=O)oc2c1	TGFb SMAD3 inh 4.5µM, ATXN viability inconclusive | TGFb CAGA inh 1.6µM | HepG2 tox-2 inactive | CCL64 TGFb inh 2.1µM | TGFb COP inh inactive
O=C(CN1CCOCC1)N/N=C/c1cccc2ccccc12	none
O=C(NC1=C(Nc2ccc(Cl)cc2)C(=O)c2ccccc2C1=O)c1ccccc1	Six1-Eya2 inh inconclusive, TGFb SMAD3 inh 8.9µM, HepG2 tox-1 28µM, ATXN viability inconclusive, CtBP-E1A inh inconclusive | TGFb CAGA inh 15µM | HepG2 tox-2 21µM | CCL64 TGFb inh inconclusive | TGFb COP inh inactive
C[C@@H]1C(=O)N(S(=O)(=O)c2ccc([N+](=O)[O-])cc2)[C@H]1c1ccccc1	none (no result: ATXN2 expr inh, Six1-Eya2 inh, ATXN viability, CtBP-E1A inh)
COc1ccc2ccccc2c1/C=N/NC(=O)c1cccc(Br)c1	none
O=C1C(Cl)=C(Nc2ccc3cn[nH]c3c2)C(=O)c2ccccc21	ATXN2 expr inh 20µM, TGFb SMAD3 inh 0.63µM, HepG2 tox-1 1.1µM, ATXN viability 14µM | TGFb CAGA inh 1.6µM | HepG2 tox-2 3.3µM | CCL64 TGFb inh 4.6µM | TGFb COP inh 6.5µM
COc1ccc(-c2csc(NC(=O)c3ccccc3NS(=O)(=O)c3ccc(F)c(F)c3)n2)cc1	ATXN2 expr inh 7.1µM, TGFb SMAD3 inh 1.8µM, ATXN viability inconclusive | TGFb CAGA inh 2.3µM | HepG2 tox-2 1.5µM | CCL64 TGFb inh 1.8µM | TGFb COP inh inactive
CC(C)[C@H]1COCCS(=O)(=O)N1Cc1ccccc1-c1cccc2c1oc1ccccc12	TGFb SMAD3 inh inconclusive | TGFb CAGA inh 9.2µM | HepG2 tox-2 inactive | CCL64 TGFb inh inactive | TGFb COP inh inactive
CCO[C@@H]1OC(C(=O)NCc2ccccc2)=C[C@H](c2ccc(Br)cc2)[C@H]1CCCO	ATXN2 expr inh inconclusive, TGFb SMAD3 inh inconclusive, ATXN viability inconclusive | TGFb CAGA inh inconclusive | HepG2 tox-2 inactive | CCL64 TGFb inh inconclusive | TGFb COP inh inactive
Cc1ccc(OCCNC(=O)[C@H]2O[C@@H](n3cnc4c(N)ncnc43)[C@H](O)[C@@H]2O)cc1C	TGFb SMAD3 inh inconclusive | TGFb CAGA inh inconclusive | HepG2 tox-2 inactive | CCL64 TGFb inh inactive | TGFb COP inh inactive
CN(C)c1nc2cc3c(cc2cc1CN(CC1CCCO1)C(=O)/C=C/c1cccs1)OCO3 (stereo not drawn)	none (no result: ATXN2 expr inh, Six1-Eya2 inh, TGFb SMAD3 inh, HepG2 tox-1, CtBP-E1A inh)
CC(=O)N(C1=C(Cl)C(=O)c2ccccc2C1=O)C1CCCCC1	ATXN2 expr inh inconclusive, TGFb SMAD3 inh 2.8µM (no result: ATXN viability) | TGFb CAGA inh 3.3µM | HepG2 tox-2 8.2µM | CCL64 TGFb inh 4.6µM | TGFb COP inh 10µM
Cc1onc(-c2ccccc2Cl)c1C(=O)Nc1cccc(-c2cn3cccnc3n2)c1	TGFb SMAD3 inh inconclusive | TGFb CAGA inh inconclusive | HepG2 tox-2 inactive | CCL64 TGFb inh inactive | TGFb COP inh inactive
CN(C)c1cc(Nc2ccc(O)cc2)c([N+](=O)[O-])c2nonc12	ATXN viability inconclusive
O=C(Nc1cc(S(=O)(=O)N2CCCCC2)ccc1O)c1ccccc1NS(=O)(=O)c1ccc(F)cc1	ATXN2 expr inh inconclusive, Six1-Eya2 inh inconclusive, TGFb SMAD3 inh 18µM | TGFb CAGA inh 16µM | HepG2 tox-2 inconclusive | CCL64 TGFb inh inconclusive | TGFb COP inh inactive
CC(=O)N/C(=C/c1ccccc1)c1sc2ccccc2[n+]1CCCCI	none (no result: ATXN2 expr inh, Six1-Eya2 inh, ATXN viability, CtBP-E1A inh)
Oc1ccc(C[C@H]2CN([C@@H](Cc3ccc(O)cc3)CN3CCC[C@@H]3CN3C(=S)NC[C@@H]3Cc3ccccc3)C(=S)N2CC2CCCCCC2)cc1	ATXN2 expr inh 10µM, TGFb SMAD3 inh 10µM, ATXN viability 8.91µM | TGFb CAGA inh 23.1µM | HepG2 tox-2 inconclusive | CCL64 TGFb inh 8.2µM | TGFb COP inh inactive
COC(=O)[C@@H]1CCCN1Cc1ccc2c(c1)CN(Cc1ccc3c(c1)CCCN3C)CCO2	none (no result: ATXN2 expr inh, Six1-Eya2 inh, TGFb SMAD3 inh, HepG2 tox-1, CtBP-E1A inh)
Cc1nn(C)c2c1c(C(F)(F)F)cc(=O)n2C(C)C(=O)NCCC(C)C (stereo not drawn)	none (no result: Six1-Eya2 inh, CtBP-E1A inh)
Oc1ccc(C[C@H]2CNC(=S)N2CC2CCCN2C[C@H](Cc2ccc(O)cc2)N2C[C@H](Cc3ccc(O)cc3)N(CC3CCCCC3)C2=S)cc1 (stereo partly drawn)	TGFb SMAD3 inh 10µM, ATXN viability inconclusive, CtBP-E1A inh inconclusive | TGFb CAGA inh 5.17µM | HepG2 tox-2 11.6µM | CCL64 TGFb inh 5.8µM | TGFb COP inh inconclusive
CCc1ccc(C(=O)c2cn(CC(=O)Nc3ccc4c(c3)OCO4)c3ccc(CC)cc3c2=O)cc1	TGFb SMAD3 inh inconclusive (no result: Six1-Eya2 inh, CtBP-E1A inh)
CC(C)CC(=O)NC(Nc1ccccc1F)C(Cl)(Cl)Cl (stereo not drawn)	none
COc1ccc([C@H]2CC(=O)C=C(c3ccc(SC)cc3)C2)cc1OC	TGFb SMAD3 inh inconclusive
Cc1ccc(CNc2nc(CN3CCN(C=O)CC3)nc3ccccc23)o1	none (no result: ATXN2 expr inh, Six1-Eya2 inh, TGFb SMAD3 inh, HepG2 tox-1, CtBP-E1A inh)
CCN(CC)c1ccc(/C=C/c2ccc3ccc(OC)cc3[n+]2CC)cc1	TGFb SMAD3 inh 6.31µM (no result: ATXN2 expr inh, ATXN viability, CtBP-E1A inh) | TGFb CAGA inh 2.91µM | HepG2 tox-2 inconclusive | CCL64 TGFb inh 2.59µM | TGFb COP inh inactive
CC(N)=Nc1ccc([N+](=O)[O-])cc1	none
COc1ccc([C@H]2CC(=O)C=C(c3ccc(Oc4ccccc4)cc3)C2)cc1OC	TGFb SMAD3 inh 7.9µM | TGFb CAGA inh 9.2µM | HepG2 tox-2 inactive | CCL64 TGFb inh inconclusive | TGFb COP inh inactive
Cc1ccc(C(=O)Nc2cccc3[nH]c(C(F)(F)F)nc23)cc1	TGFb SMAD3 inh 11µM | TGFb CAGA inh 15µM | HepG2 tox-2 inconclusive | CCL64 TGFb inh inconclusive | TGFb COP inh inactive

Source: PubChem
